The text below walks through data of PubChem BioAssay (NCATS).

Results filed as inconclusive are left out. Values without a mark were called inactive. Activity calls are given as the source filed them. Calls follow the shape of the full dose curve; tested in HEK293 reporter line.
% is scaled to controls: 0 for no effect and ±100 for the full control effect.

The assay is described as follows: qHTS for Inhibitors of the Functional Ribonucleoprotein Complex (vRNP) of Lymphocytic Choriomeningitis Arenaviruses (LCMV): Viability assay - alamar blue signal for LCMV Primary Screen (AID 1347085). Also: nearly all actives have a fitted effect of over 80% in size. The settings on record: alamar blue viability counter-screen, LCMV vRNP screen cells; series mostly up to 57.5 µM; activity change, negative = lower viability: at the top concentration. On the technique in general: qHTS replaces the single test concentration by a dilution series.
`CC(=O)N1C[C@H](O)C[C@H]1C(=O)O`: the “activity change, negative = lower viability” value was -0.09%.
With `FC(F)(F)C(F)(F)C(F)(F)C(F)(F)C(F)(F)C(F)(F)C(F)(F)C(F)(F)Br`, the “activity change, negative = lower viability” value was 2.94%.
In the case of `CCN(CC)CCNC(=O)c1cc(Br)c(N)cc1OC`, the “activity change, negative = lower viability” value was 1.25%.
Still for that read-out and setting: in the case of `Nc1ccc(N=Nc2ccccc2)c(N)n1` it was -2.62%; in that of `NNc1nnc(NN)c2ccccc12`, -1.38%; in that of `O=C(O)c1ccccc1Nc1cc(Cl)ccc1C(=O)O`, 10.8% [at 24.7 µM].
On to `CNc1c2c(nn1C)CCCC2`, for which the “activity change, negative = lower viability” value is -4.5%.
On to `CCCCNc1ccc(C(=O)OCCN(CC)CC)cc1`, for which the “activity change, negative = lower viability” value was 13.7%.
Still for that read-out and setting: in the case of `OC[C@@H](O)[C@@H](O)[C@H](O)[C@H](O)CO` it was -8.54%; in that of `COc1ccc2cc(C=O)ccc2c1`, 3.54%; in that of `C[N+]1(C)CCC(=C(c2ccccc2)c2ccccc2)CC1`, 4.18%.
`CCOC(=O)C(C)(C)Oc1ccc(Cl)cc1`: the Potency result is “inactive”.
In the case of `COc1ccc2nc(NC(=O)Nc3ccccc3)sc2c1`, the “activity change, negative = lower viability” value is -6.22%.
The same measure, in the same setting: the figure for `CCN(CC)CCOC(=O)C(Cc1cccc2ccccc12)CC1CCCO1` (stereo not given) is 3.04%.
On the same count and under the same terms, the figure for `CCNC(=O)N1CCN(CCCC(c2ccc(F)cc2)c2ccc(F)cc2)CC1` is -17.1%.
Consider `O=C(CCNNC(=O)c1ccncc1)NCc1ccccc1`, for which the Potency entry is “inactive”.
As for `CC(C)C(=O)Nc1cccc(C2CN3CCSC3=N2)c1` (stereo not given), the “activity change, negative = lower viability” value is 1.79%.
As for `CN1Cc2c(N)cccc2C(c2ccccc2)C1` (stereo not given), the Potency result is “inactive”.
On the same count and under the same terms, in the case of `CCCOc1ccccc1-c1nc2n[nH]nc2c(=O)[nH]1` it was “inactive”.
As for `C#CC1(O)CC[C@H]2[C@@H]3CCC4=CCCC[C@@H]4[C@H]3CC[C@@]21C` (stereo not given in full), the “activity change, negative = lower viability” value is -0.145%.
The same measure, in the same setting: in the case of `Cc1nc(C2CCCCC2)c(-c2ccc(S(N)(=O)=O)c(F)c2)o1` it was -3.24%.
Consider `CC[C@H](c1ccc(O)cc1)[C@@H](CC)c1ccc(O)cc1`, for which the “activity change, negative = lower viability” value is 37.3%.
On to `COC1=C(OC)C(=O)C(CCCCCCCCCCO)=C(C)C1=O`, for which the Potency result is “inactive”.
Consider `Cc1cn([C@H]2C[C@H](F)[C@@H](CO)O2)c(=O)[nH]c1=O`, for which the “activity change, negative = lower viability” value was 25%.
Same read-out and setting: the figure for `CCN(CC)CC(=O)Nc1c(C)cccc1C(=O)OC` is 0.945%; for `O=C(O)CCNC(=O)c1ccccc1` it is 7.31%.
Consider `NC(N)=NCCC[C@H](N)C(=O)O`, for which the Potency result was “inactive”.
Consider `O=c1[nH]sc2cc(Cl)ccc12`, for which the “activity change, negative = lower viability” value is -150%.
The same measure, in the same setting: the figure for `Clc1ccc2c(c1)CCc1cccnc1C2=C1CCNCC1` is -149%.
For the molecule `O=C(CCCN1CCC(O)(c2cccc(C(F)(F)F)c2)CC1)c1ccc(F)cc1`, the Potency result was “inactive”.
As for `CCCCCC(N)=O`, the “activity change, negative = lower viability” value was 4.89%.
The same measure, in the same setting: in the case of `O=C(O)C(=O)Nc1cccc(-c2nn[nH]n2)c1` it was 11.3%; in that of `OC[C@H]1O[C@@H](O[C@@H]2[C@@H](CO)O[C@](O)(CO)[C@H]2O)[C@H](O)[C@@H](O)[C@H]1O`, 4.67%.
Still for that read-out and setting: the figure for `CCCCN(CCN(CCCC)C(=O)N1CCOCC1)C(=O)N1CCOCC1` is -11.1%; for `O=C(NCCCN1CCOCC1)c1ccc(Cl)cc1` it is 5.48%; for `O=C(Oc1cccc2cccnc12)c1ccccc1` it is -151%.
The same measure, in the same setting: in the case of `CC(C)Cc1ccc(C(C)C(=O)OCc2ccccn2)cc1` (stereo not given) it was -0.371%.
Turning to `NCCc1cnc[nH]1`, the Potency entry was “inactive”.
For `CO[C@@H]1[C@@H](O[C@@H]2O[C@H](C)[C@@H](O[C@H]3C[C@@](C)(O)[C@@H](O)[C@H](C)O3)[C@H](N(C)C)[C@H]2O)[C@@H](CC=O)C[C@@H](C)[C@@H](O[C@@H]2CC[C@H](N(C)C)[C@@H](C)O2)/C=C/C=C/C[C@@H](C)OC(=O)C[C@H]1OC(C)=O`, the “activity change, negative = lower viability” value was 31.3%.
In the case of `Oc1ccc(Cl)cc1Cc1cc(Cl)ccc1O`, the “activity change, negative = lower viability” value was 0.176%.
